The structures appear in SMILES notation. Where “and” joins values, the source holds several entries; their conditions need not be identical. Equal entries are not always repeated. Calls of active or inactive are those of the source. Unless noted, no rule for the calls is given here.

One may read the viability as a read-out of living cells in per cent, often relative to untreated cells. The inhibition is the change of the read-out against control, counted positive when it falls.

Assay [1] in a line: P. berghei load reduction in hepatocytes – cell-based, HepG2, luciferase luminescence, HepG2 viability, primary screen (AID 624349; in the data active = parasite load remaining mostly below about 12%, no sharp cut-off; inactive = mostly above about 10%;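 also: 100% = mean of DMSO negative control wells on the same plate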). The settings on record: P. berghei liver stage in HepG2, luciferase luminescence, concentration not given here; parasite load remaining: stronger effect = lower value; viability: measured here: HepG2 viability without parasites.
Assay [2] is described as follows: signal quenchers or enhancers, Cy5 substrate/SSB – biochemical, NIH Clinical Collection, E. coli SSB, artefact control for HCV NS3 helicase inhibitor project (AID 743268). The following applies: Cy5-oligo bound E. coli SSB, fluorescence interference.
In assay [3] the test system is Hepatitis C virus NS3 helicase. As to the kind of experiment: blockers of NS3h binding to DNA – biochemical, fluorescence polarization, NIH Clinical Collection, primary screen (AID 743270). The settings on record: NS3 helicase binding to Cy5-dT15 DNA, stronger effect = higher value, concentration not given here. (In fluorescence polarisation assays a small probe gives low polarisation when free and higher when bound to something large.)

For assay [4], the target named is Single-stranded DNA-binding protein (Escherichia coli (strain K12)) (UniProt P0AGE0). As to the kind of experiment: SSB-ssDNA binding inhibitors – biochemical, fluorescence polarization, NIH Clinical Collection, counter-screen for HCV NS3 helicase inhibitor project (AID 743271; in the data active = inhibition above about 28%). The settings on record: E. coli SSB-DNA binding, stronger effect = higher value, concentration not given here.

The nature of assay [5]: compounds distorting NS3 helicase fluorescence signal – biochemical, NIH Clinical Collection, artefact control for HCV NS3 helicase inhibitor project (AID 743272).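 Also: HCV NS3 helicase with a Cy5 labelled single stranded DNA probe.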 The settings on record: fluorescence interference counterscreen, HCV NS3 helicase assay; stronger effect = lower value.
Assay [6] relates to Neuropilin-2 / VEGF-C interaction (human). As to the kind of experiment: small molecules blocking Neuropilin-2/VEGF-C interaction – biochemical, microplate binding format, z-score (AID 743281). The following applies: microplate NRP2/VEGF-C binding assay; stronger effect = lower value.
Assay [7] is described as follows: modulation of C. elegans fzo-1 (AID 1259413).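 Also: fzo-1 mutant C. elegans worms in liquid wells.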 The following applies: C. elegans fzo-1 modulator screen, mean read-out; stronger effect = higher value.
Assay [8] can be described thus: viability loss with induced miR-34 in A549 – imaging, A549 dox-inducible miR-34, nuclei and caspase counts, primary screen (AID 1347080;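 active = compounds whose cell count with miR-34 switched on is under 0.7 times the count with it off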). The settings on record: A549 miR-34 inducible, Hoechst nuclei count, 48 h.
A short description of assay [9]: galactose survival enhancers in mitochondrial complex I cybrids – cell-based, galactose medium, ATP luminescence, primary screen (AID 1645843;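 active = z-score of at least 1.8 in each of two replicates, scored against plate mean and spread of sample wells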;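 also: positive z means more ATP and so rescue of galactose-driven cybrid death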). The settings on record: complex I mutant cybrid cells, 72 h, stronger effect = higher value.
Assay [10] in a line: MELAS cybrid and Rieske KO viability enhancers – cell-based, MELAS cybrids, Rieske KO mouse fibroblasts, CellTiter-Glo, primary screen (AID 1508586;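 active = mean z-score across replicates of 1.96 or higher in either the MELAS or the Rieske mutant cell line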;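 also: z relative to plate mean and SD of compound and empty wells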). The settings on record: low glucose.
Where [11] appears, read: stronger effect = lower value, cell number ratio, induced over uninduced.
[12] abbreviates: measured here: relative caspase fold change +Dox/-Dox.
Where [13] appears, read: measured here: total cells with miR-34 induction, stronger effect = lower value.
The mark [14] stands for this setting: measured here: total cells without miR-34 induction.
The mark [15] stands for this setting: MELAS cybrid survival, CellTiter-Glo 48 h, stronger effect = higher value.
Where [16] appears, read: Rieske KO mouse fibroblast survival, CellTiter-Glo 72 h.

As to `CCOC(=O)C1(CCCCCCOc2ccc(Cl)cc2)CO1` (stereo not drawn), in assay [1], the parasite load remaining was 85.5% (inactive). In addition, the viability in [1] was 89%. In addition, the fluorescence ratio was 1.01 (inactive) in assay [2] and 0.93 (inactive) in [5]. The values for the inhibition in assay [3] and in assay [4] were 1.98% (inactive) and -2.41% (inactive), respectively. In addition, the results for the z-score in assay [6] and in assay [9] were -0.326 (inactive) and 0.13 (inactive), respectively. Besides, in [7], the mean signal was 266 (inactive). For the same compound, the values for the fold change in assay [8] (setting [11]) and in assay [8] (setting [12]) were 0.886 (inactive) and 1.28, respectively. Further, the cell count in assay [8] (setting [13]) came out at 7740; in assay [8] (setting [14]) it was 8740.

As for `CO[C@H]1C=CO[C@@]2(C)Oc3c(C)c(O)c4c(O)c(c5c(c4c3C2=O)NC2(CCN(CC(C)C)CC2)N=5)=NC(=O)/C(C)=C\C=C/[C@H](C)[C@H](O)[C@@H](C)[C@@H](O)[C@@H](C)[C@H](OC(C)=O)[C@@H]1C`, the mean signal in assay [7] was 242 (inactive).

In the case of `CC[C@]1(O)CC2CN(CCc3c([nH]c4ccccc34)[C@@](C(=O)OC)(c3cc4c(cc3OC)N(C)[C@H]3[C@@](O)(C(N)=O)[C@H](O)[C@]5(CC)C=CCN6CC[C@]43[C@@H]65)C2)C1` (stereo partly drawn), in assay [1], the parasite load remaining is 65.1% (inactive). The viability in assay [1] turned out to be 135%. The fluorescence ratio in [2] and in assay [5] was 0.91 (inactive) throughout. The inhibition in assay [3] was -6.33% (inactive); in assay [4], 1.18% (inactive). Further, the compound was called inactive in [6]. Further, the mean signal in [7] was 260 (inactive).

On to `CC(=O)OCC(=O)[C@@]1(O)CC[C@H]2[C@@H]3CCC4=CC(=O)CCC4(C)[C@H]3C(=O)CC21C` (stereo partly drawn), for which, in [7], the mean signal was 237 (inactive).

As for `CN1CCN(c2nc3cc(C(F)(F)F)ccc3n3cccc23)CC1`, in [1], the parasite load remaining was 58.1% (inactive). Also, the viability in assay [1] came to 68%. Further, the fluorescence ratio in [2] and in assay [5] was 0.95 (inactive) in each case. The figures for the inhibition in [3] and in [4] were -10.7% (inactive) and 1.97% (inactive), respectively. In addition, the z-score is -0.53 (inactive) in assay [6]; -0.85 (inactive) and -1.01 (inactive) in [9]. The mean signal in [7] is 175 (inactive). Further, the fold change in assay [8] (setting [11]) was 1 (inactive) and 0.87 (inactive); in assay [8] (setting [12]), 1.47 and 0.615. For the same compound, the cell count in [8] (setting [13]) was 7250 and 7950; in assay [8] (setting [14]), 7230 and 9140.

In the case of `CCCCC[C@H](O)/C=C/[C@H]1[C@H](O)CC(=O)[C@@H]1CCCCCCC(=O)O`, the parasite load remaining in assay [1] was 87.1% (inactive) and 65% (inactive) and 24% (inactive). In addition, the viability in assay [1] is 70.2% and 67.7% and 65.5%. The fluorescence ratio in assay [2] is 0.87 (inactive); in [5], 0.98 (inactive). Further, the inhibition in [3] was -3.71% (inactive); in assay [4], -0.39% (inactive). Also, the z-score in assay [6] was -0.575 (inactive); in assay [10] (setting [15]), -0.41 (inactive) and -0.106 (inactive); in assay [10] (setting [16]) it was -0.367 and -0.604; in assay [9], 0.265 (inactive) and 0.315 (inactive). Moreover, in assay [7], the mean signal was 268 (inactive).

On to `COCC1=C(C(=O)OC(C)OC(=O)OC(C)C)N2C(=O)[C@@H](NC(=O)/C(=N\OC)c3csc(N)n3)[C@H]2SC1` (stereo partly drawn), for which, in [6], the result was inactive. Further, the mean signal in [7] was 270 (inactive). Moreover, the z-score is -0.0637 (inactive) in [10] (setting [15]) and -0.177 in assay [10] (setting [16]).

As to `CCCCC(=O)O[C@H]1CC[C@H]2[C@@H]3CCc4cc(O)ccc4[C@H]3CCC12C` (stereo partly drawn), the mean signal in assay [7] is 242 (inactive).

Regarding `C#C[C@]1(O)CC[C@H]2[C@@H]3CCC4=Cc5oncc5CC4(C)[C@H]3CCC21C` (stereo partly drawn), the mean signal in assay [7] is 250 (inactive). Further, the fold change in [8] (setting [11]) was 0.894 (inactive); in assay [8] (setting [12]), 1.79. In addition, the cell count came out at 7310 in assay [8] (setting [13]) and 8170 in assay [8] (setting [14]). Besides, the z-score in assay [9] is -0.725 (inactive).

Turning to `CC(=O)N1CCN(c2ccc(OC[C@H]3CO[C@](Cn4ccnc4)(c4ccc(Cl)cc4Cl)O3)cc2)CC1`, the figures for the fluorescence ratio in [2] and in assay [5] were 0.93 (inactive) and 0.91 (inactive), respectively. The inhibition in assay [3] is 4.36% (inactive); in assay [4], 13.8% (inactive). Further, the z-score was 0.168 (inactive) in assay [6]; 1.22 (inactive) and -0.0928 (inactive) in assay [10] (setting [15]); 0.853 and 1.14 in assay [10] (setting [16]); -1.2 (inactive) and -0.985 (inactive) and -1.05 (inactive) in assay [9]. Further, the mean signal in assay [7] was 283 (inactive).

Consider `CN1CCc2cc(Cl)c(O)cc2[C@@H](c2ccccc2)C1`, for which the parasite load remaining in assay [1] was 38.6% (inactive). Also, in assay [1], the viability came out at 72.6%. Further, the fluorescence ratio in [2] is 0.96 (inactive); in assay [5] it was 1.01 (inactive). Further, the inhibition was -5.46% (inactive) in [3] and -6.69% (inactive) in assay [4]. The z-score is -1.33 (inactive) in [6]; -0.095 (inactive) and 0.675 (inactive) in assay [9]. Moreover, in assay [7], the mean signal is 255 (inactive). Further, the fold change is 0.95 (inactive) and 0.955 (inactive) in [8] (setting [11]); 1.25 and 1.04 in [8] (setting [12]). For the same compound, the cell count was 9640 and 8960 in [8] (setting [13]); 10100 and 9370 in assay [8] (setting [14]).

As for `Cc1sc(N)c(C(=O)c2cccc(C(F)(F)F)c2)c1C`, in assay [1], the parasite load remaining was 28.2% (inactive). Also, in assay [1], the viability is 69.8%. In addition, the fluorescence ratio in assay [2] was 0.94 (inactive); in assay [5] it was 0.97 (inactive). Besides, the inhibition in assay [3] was -3.71% (inactive); in [4] it was -1.97% (inactive). In addition, the z-score is 0.715 (inactive) in assay [6]; 1.27 (inactive) and 1.38 (inactive) in assay [9]. In addition, the mean signal in assay [7] was 276 (inactive). The fold change in [8] (setting [11]) was 0.904 (inactive) and 0.931 (inactive); in [8] (setting [12]), 0.769 and 0.712. The cell count in assay [8] (setting [13]) was 8250 and 8560; in assay [8] (setting [14]), 9130 and 9190.

On to `CO/N=C(/C(=O)NC1C(=O)N2C(C(=O)O)=C(COC(C)=O)CSC12)c1csc(N)n1` (stereo not drawn), for which, in [7], the mean signal was 238 (inactive).

`CO/N=C(/C(=O)N[C@@H]1C(=O)N2C(C(=O)O)=C(COC(N)=O)CS[C@H]12)c1ccco1`: in [7], the mean signal was 235 (inactive).

Turning to `CC(=O)OCC(=O)[C@@]1(O)CC[C@H]2[C@@H]3CCC4=CC(=O)CCC4(C)[C@H]3[C@@H](O)CC21C` (stereo partly drawn), in assay [7], the mean signal is 278 (inactive).

Take `COc1cccc2c1C(=O)c1c(O)c3c(c(O)c1C2=O)C[C@@](O)(C(=O)CO)C[C@@H]3O[C@H]1C[C@H](N)[C@@H](O)[C@H](C)O1`: in assay [1], the parasite load remaining is -0.12% (inactive). Also, the viability in assay [1] is 25.2%. Moreover, the fluorescence ratio in assay [2] is 0.11 (active); in [5], 0.41 (active). Moreover, the inhibition is 4.36% (inactive) in assay [3] and 17.6% (inactive) in [4]. The z-score in [6] is -0.603 (inactive). In assay [7], the mean signal was 274 (inactive).

Turning to `C[C@@H]1C[C@H]2[C@@H]3CCC4=CC(=O)C=CC4(C)[C@@]3(F)[C@@H](O)CC2(C)[C@@]1(O)C(=O)CO` (stereo partly drawn), the mean signal in assay [7] is 285 (inactive).

As for `CC[C@]1(O)CC2CN(CCc3c([nH]c4ccccc34)[C@@](C(=O)OC)(c3cc4c(cc3OC)N(C=O)[C@H]3[C@@](O)(C(=O)OC)[C@H](OC(C)=O)[C@]5(CC)C=CCN6CC[C@]43[C@@H]65)C2)C1` (stereo partly drawn), the parasite load remaining in assay [1] is 70.4% (inactive) and 43.2% (inactive). In addition, the viability in [1] is 103% and 123%. Also, the fluorescence ratio was 0.94 (inactive) in [2] and 0.92 (inactive) in assay [5]. The inhibition is -2.84% (inactive) in [3] and 0.39% (inactive) in assay [4]. In addition, the outcome in assay [6] was inactive. Besides, the mean signal in assay [7] was 261 (inactive). Also, the results for the fold change in [8] (setting [11]) and in assay [8] (setting [12]) were 0.983 (inactive) and 2.57, respectively. The cell count in assay [8] (setting [13]) is 1600; in assay [8] (setting [14]), 1630.

As to `CC1(C)O[C@@H]2C[C@H]3[C@@H]4CCC5=CC(=O)C=CC5(C)[C@@]4(F)[C@@H](O)CC3(C)C2(C(=O)CO)O1` (stereo partly drawn), the mean signal in [7] was 258 (inactive).

Regarding `CN(C)c1ccc(O)c2c1C[C@H]1C[C@H]3[C@H](N(C)C)C(=O)C(C(N)=O)=C(O)C3(O)C(=O)C1=C2O` (stereo partly drawn), in [7], the mean signal was 263 (inactive).

`CC(C)N=c1cc2n(-c3ccc(Cl)cc3)c3ccccc3nc-2cc1Nc1ccc(Cl)cc1`: the fluorescence ratio in [2] is 0.94 (inactive); in assay [5] it was 0.96 (inactive). The figures for the inhibition in assay [3] and in assay [4] were 8.52% (inactive) and 6.69% (inactive), respectively. Moreover, the z-score is 1.38 (inactive) in assay [6]; -0.332 (inactive) and -3.07 (inactive) in [10] (setting [15]); 0.691 and -0.422 in assay [10] (setting [16]); -1.15 (inactive) in [9]. Moreover, the mean signal in assay [7] is 220 (inactive).

These data come from PubChem BioAssay.
